Experimental data as given in PubChem BioAssay (NCATS).
Records with an inconclusive call do not appear. Activity calls are given as the source filed them. The call rests on the fitted dose curve; in most records, active means well fitted inhibition curve with a large enough effect; inconclusive means small, poorly fitted or top-dose-only effect; inactive means flat fitted curve, though single readings scatter. Peptide text beside a SMILES is read from it.

tested on: JCK; assay: qHTS profiling for inhibitors of Plasmodium falciparum proliferation (AID 504749); further: nearly all actives have a fitted effect of over 60% in size; conditions: P. falciparum in erythrocytes, SYBR Green DNA, 72 h; series mostly up to 12.8 µM
Method in brief: (§1)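 Readout was DNA-dye fluorescence from lysed cultures, ex 485/em 535 nm. Parasitized red cells had grown 72 h with compound; data scaled between 0.29 uM artemisinin and DMSO wells and corrected using vehicle-only plates.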
Potency means the concentration at half of the fitted maximal effect.

Potency, active:
CO[C@]12C(COC(N)=O)C3=C(C(=O)C(C)=C(N)C3=O)N1CC1NC12 (some centres undefined) 5.01 µM
COc1cc(C2c3cc4c(cc3C(O[C@@H]3OC5COC(c6cccs6)OC5C(O)C3O)C3COC(=O)C23)OCO4)cc(OC)c1O (some centres undefined) 4.47 µM

Potency, inactive:
CC(C)=CCC[C@](C)(O)C1CC=C(C)CC1 (some centres undefined)
C[C@]1(c2ccccc2)OC(C(=O)O)=CC1=O
CC(=O)N[C@H](CC(C)C)C(=O)O
COc1ccc2cc(C(C)CO)ccc2c1 (centres undefined)
CC1CCC(C(C)C)C(=O)C1 (centres undefined)
CNC1CC(N)[C@H](O)[C@@H](O[C@@H]2OC(CO)C3OC4(OC(C(N)CO)C(O)C(O)C4O)O[C@@H]3[C@H]2O)C1O (some centres undefined)
CCCC(=O)O[C@]1(C(=O)CO)CCC2[C@@H]3CCC4=CC(=O)CC[C@]4(C)C3C(O)C[C@]21C (some centres undefined)
CC(=O)[C@]1(O)CCC2C3C=C(Cl)C4=CC(=O)C5CC5[C@@]4(C)C3CC[C@]21C (some centres undefined)
CC(=O)N[C@@H]1C(O)OC(CO)C(O)C1O (some centres undefined)
C/C1=C2N=C(/C=C3N=C(/C(C)=C4\[N-]C(C)(C5N=C1C(C)(CCC(=O)NCC(C)OP(=O)([O-])O[C@H]1C(O)C(n6cnc7cc(C)c(C)cc76)O[C@@H]1CO)C5CC(N)=O)C(C)(CC(N)=O)C4CCC(N)=O)C(C)(CC(N)=O)C\3CCC(N)=O)C(C)(C)C/2CCC(N)=O.[CH2-]C1OC(n2cnc3c(N)ncnc32)C(O)C1O.[Co] (some centres undefined)
O=C1OC(CO)C(O)C(O)C1O (centres undefined)
CNC1C(OC2C(O[C@@H]3C(O)C(O)[C@@H](N=C(N)N)C(O)C3N=C(N)N)OC(C)[C@@]2(O)CO)OC(CO)C(O)C1O (some centres undefined)
Nc1nc2ncc(CNc3ccc(C(=O)NC(CCC(=O)O)C(=O)O)cc3)nc2c(=O)[nH]1 (centres undefined)

tested on: N140; assay: as above; conditions: P. falciparum in erythrocytes, SYBR Green DNA, 72 h; series mostly up to 12.8 µM
Method in brief: as §1

Potency, inactive:
CN(C)CCCOC1C(C(O)CO)OC2OC(C)(C)O[C@@H]21 (some centres undefined)
CCC(C)C(=O)OC1CCC=C2C=CC(C)C(CCC3CC(O)CC(=O)O3)[C@@H]21 (some centres undefined)
CC(=O)OC1CCC2C3CCc4cc(O)ccc4C3CCC12C (centres undefined)
CC[C@@]12CCCN3CCc4c(n(c5ccccc45)[C@](O)(C(=O)OC)C1)C32 (some centres undefined)
CN1CC(=O)N=C1N
OCC1OC([S-])[C@H](O)C(O)C1O.[Au+] (some centres undefined)
CC(C)C1CCC(C(=O)NC(Cc2ccccc2)C(=O)O)CC1 (centres undefined)
CCC(CCC(C)C1CCC2C3CC=C4CC(O)CC[C@@]4(C)C3CC[C@@]12C)C(C)C (some centres undefined)
C[C@]12CCC(=O)C=C1CCC1C2C(=O)C[C@]2(C)C1CC[C@]2(O)C(=O)CO (some centres undefined)
OCC1O[C@H](OC2C(CO)O[C@@](O)(CO)C2O)C(O)C(O)C1O (some centres undefined)
CC1(C)OC2CO[C@]3(COS(N)(=O)=O)OC(C)(C)OC3C2O1 (some centres undefined)
CC1(C)OC2CC(=O)OC[C@@]23C1CC(=O)[C@]1(C)C3CC[C@@]2(C)C(c3ccoc3)OC(=O)C3O[C@@]321 (some centres undefined)
CCOC(=O)C1=CC(OC(CC)CC)C(NC(C)=O)C(N)C1 (centres undefined)
COC(=O)C(Cc1ccccc1)NC(=O)C(N)CC(=O)O (stereo not drawn) (H-Asp-Phe-OMe; configuration not given here)
C[C@]12C=CC(=O)C=C1CCC1C2C(O)C[C@]2(C)C1CC[C@]2(O)C(=O)CO (some centres undefined)
CC1(C)S[C@H]2C(NC(=O)[C@@H](N)c3ccc(O)cc3)C(=O)N2[C@@H]1C(=O)O (some centres undefined)
CC(C)=CCC[C@](C)(O)C1CC=C(C)CC1 (some centres undefined)
C[C@]1(c2ccccc2)OC(C(=O)O)=CC1=O
CC(=O)N[C@H](CC(C)C)C(=O)O
COc1ccc2cc(C(C)CO)ccc2c1 (centres undefined)
CC1CCC(C(C)C)C(=O)C1 (centres undefined)
CNC1CC(N)[C@H](O)[C@@H](O[C@@H]2OC(CO)C3OC4(OC(C(N)CO)C(O)C(O)C4O)O[C@@H]3[C@H]2O)C1O (some centres undefined)
CCCC(=O)O[C@]1(C(=O)CO)CCC2[C@@H]3CCC4=CC(=O)CC[C@]4(C)C3C(O)C[C@]21C (some centres undefined)
CC(=O)[C@]1(O)CCC2C3C=C(Cl)C4=CC(=O)C5CC5[C@@]4(C)C3CC[C@]21C (some centres undefined)
CC(=O)N[C@@H]1C(O)OC(CO)C(O)C1O (some centres undefined)
C/C1=C2N=C(/C=C3N=C(/C(C)=C4\[N-]C(C)(C5N=C1C(C)(CCC(=O)NCC(C)OP(=O)([O-])O[C@H]1C(O)C(n6cnc7cc(C)c(C)cc76)O[C@@H]1CO)C5CC(N)=O)C(C)(CC(N)=O)C4CCC(N)=O)C(C)(CC(N)=O)C\3CCC(N)=O)C(C)(C)C/2CCC(N)=O.[CH2-]C1OC(n2cnc3c(N)ncnc32)C(O)C1O.[Co] (some centres undefined)
O=C1OC(CO)C(O)C(O)C1O (centres undefined)
CNC1C(OC2C(O[C@@H]3C(O)C(O)[C@@H](N=C(N)N)C(O)C3N=C(N)N)OC(C)[C@@]2(O)CO)OC(CO)C(O)C1O (some centres undefined)
Nc1nc2ncc(CNc3ccc(C(=O)NC(CCC(=O)O)C(=O)O)cc3)nc2c(=O)[nH]1 (centres undefined)

Potency, active:
NC(C(=O)O)[C@@H]1CC(Cl)=NO1 (some centres undefined) 1.26 µM
COC1C=CO[C@@]2(C)Oc3c(C)c(O)c4c(O)c(c5c(nc6cc(C)ccn65)c4c3C2=O)NC(=O)/C(C)=C\C=CC(C)C(O)[C@@H](C)C(O)C(C)[C@@H](OC(C)=O)C1C (some centres undefined) 3.55 µM
CO[C@]12C(COC(N)=O)C3=C(C(=O)C(C)=C(N)C3=O)N1CC1NC12 (some centres undefined) 0.631 µM
COC1C=CO[C@@]2(C)Oc3c(C)c(O)c4c(O)c(c(C=NN5CCN(C)CC5)c(O)c4c3C2=O)NC(=O)/C(C)=C\C=CC(C)C(O)[C@@H](C)C(O)C(C)[C@H](OC(C)=O)C1C (some centres undefined) 0.199 µM
COc1cc(C2c3cc4c(cc3C(O[C@@H]3OC5COC(c6cccs6)OC5C(O)C3O)C3COC(=O)C23)OCO4)cc(OC)c1O (some centres undefined) 1 µM
